# Results reported in publication PMC4552634, “A New Set of Chemical Starting Points with Plasmodium falciparum Transmission-Blocking Potential for Antimalarial Drug Discovery” (PLoS ONE, 2015).
# About 3,200 (25%) of roughly 13,000 compounds showed an effect of 50% or more. This is one part of the list.
# System: P. falciparum stage V gametocytes
# Parameters: BacTiter-Glo ATP luminescence viability of purified stage V gametocytes in 384-well plates, per cent inhibition versus DMSO
# Conditions: 48 h, 5 µM; inhibitor
row,SMILES,% Inhibition
1,CCOC(=O)C(C(C)=O)C(c1ccccc1)C(C(C)=O)C(=O)OCC (stereo not drawn) [TCMDC-125515],28.08%
2,Nc1c2ccccc2nc2ccc(-c3ccccc3)cc12 [TCMDC-132030],118.4%
3,O=c1cc(NCCCCNCc2cccc(Br)c2)[nH]c2ccccc12 [TCMDC-139312],-82.6%
4,COc1ccc(-c2cccc(NC(=O)c3ccc(F)cc3)c2)cc1CN1CCCN(C)CC1 [TCMDC-132607],5.891%
5,O=C(C=Cc1cccs1)N(CCCn1ccnc1)c1nc2ccc(F)cc2s1 [TCMDC-124928],96.26%
6,CCn1ccc2c(N3CCCCS3(=O)=O)cc(C(=O)N[C@@H](Cc3ccccc3)[C@H](O)CNC3CCCCC3)cc21 [TCMDC-135314],53.3%
7,Cn1nc(C(=O)N2CCC(c3[nH]ncc3Cc3ccccc3)CC2)c2ccccc2c1=O [TCMDC-124642],16.79%
8,COc1ccc2nccc(N3CCC(CCNCc4ccc5c(n4)NC(=O)CS5)CC3)c2c1.Cl [TCMDC-141905],-14.76%
9,c1cc(-c2ccc(CN3CCCCC3)cc2)cc(-c2nc3ccccc3[nH]2)c1 [TCMDC-133917],-5.733%
10,Cc1ccc(C(=O)Nc2ccc(C)c(OC3CCN(Cc4ccco4)C3)c2)cc1 (stereo not drawn) [TCMDC-133986],48.65%
11,Cn1c(NC2CCN(CC3CCN(C(=O)/C=C/c4ccc(Cl)c(Cl)c4)CC3)CC2)nc2ccccc21 [TCMDC-140340],94.55%
12,COc1ccccc1N1CCN(C(C(=O)NCc2ccc(C)cc2)c2ccc(C)cc2)CC1 (stereo not drawn) [TCMDC-135501],-5.21%
13,COc1ccc(Cl)cc1N1CCN(CCCNC(=O)c2ccc(-c3nc4cc(Cl)c(F)cc4[nH]3)c(F)c2)CC1 [TCMDC-140098],-15.17%
14,CC(C)CCNCc1c(O)ccc2ccccc12 [TCMDC-137596],6.02%
15,O=C(NC1CCN(CC2(c3ccccc3)CCCC2)CC1)c1[nH]ncc1Cl [TCMDC-124836],56.38%
16,CCC(CC)N1CCN(CC(=O)Nc2ccc([N+](=O)[O-])cc2C(=O)Nc2cccc(OC)c2)CC1 [TCMDC-123679],-23.44%
17,CCNc1cc(C)nc(Nc2ccc(NC(=O)c3ccco3)cc2)n1 [TCMDC-124982],-6.858%
18,NC1CCCN(Cc2ccc(-c3cccc(-c4nc5ccccc5[nH]4)c3)cc2)C1 (stereo not drawn) [TCMDC-133880],58.58%
19,CN1CCC(Oc2ccc(Nc3nccc(NCC(O)c4ccccc4)n3)cc2Cl)CC1 (stereo not drawn) [TCMDC-136471],60.18%
20,Clc1cccc(CNc2nc(NCCc3cnc[nH]3)nc(NC3CCCCC3)n2)c1 [TCMDC-139735],0.07512%
21,COc1ccc(C(=O)N[C@@H](CC(C)C)C(=O)N[C@H](/C=N/NC(=O)c2ccccc2)CCc2ccccc2)cc1OCCN1CCOCC1 [TCMDC-135529],-24.16%
22,NC1=NC2(CCCCC2)N(Cc2ccc(Cl)c(Cl)c2)C(N)=N1 [TCMDC-136304],-26.78%
23,CCCN(Cc1nnc(-c2ccco2)o1)C(=O)C1CCCN(C(=O)c2ccc(Cl)cc2)C1 (stereo not drawn) [TCMDC-125334],-4.25%
24,O=C(Nc1cccc(CN2CCN(Cc3cccc(O)c3)CC2)c1)c1cc2ccccc2s1 [TCMDC-134623],-8.756%
25,COc1ccc(CN2CCC(N3CC(c4ccccc4)(c4ccccc4)OCC3=O)C2)c(O)c1 (stereo not drawn) [TCMDC-136339],-23.12%
26,NC(N)=NN=Cc1ccc2c(c1)Cc1ccccc1-2 [TCMDC-137360],-2.51%

row,SMILES,% Inhibition
1,O=C(Nc1ccc2c(c1)OCO2)c1cc(-c2cccnc2)cnc1NCc1ccc2c(c1)OCO2 [TCMDC-136698],-17.08%
2,CC(C)c1ccc(NC(=O)Nc2ccc(CCNCCCc3ccccc3)cc2)cc1 [TCMDC-140707],4.807%
3,Cc1ccc(CCOCCCCCNCC(O)c2cc(Cl)c(N)c(Cl)c2)cc1 (stereo not drawn) [TCMDC-132077],0.6115%
4,Cc1cc(N2CCC(N(C)C)C2)nc(Nc2ccc(Cl)cc2)n1 (stereo not drawn) [TCMDC-137011],-3.517%
5,COc1ccc(Nc2nccc(N3CCC(NC(=O)C(C)c4ccc(Cl)cc4)CC3)n2)cc1 (stereo not drawn) [TCMDC-133633],29.63%
6,COc1ccccc1N1CCN(c2cccc(F)c2C#N)CC1 [TCMDC-124862],-55.85%
7,CCCC(=O)NC(NC(=S)Nc1ccc([N+](=O)[O-])cc1)C(Cl)(Cl)Cl (stereo not drawn) [TCMDC-125817],27.07%
8,CN1CC(c2ccccc2)c2cc(O)c(CN3CCCCC3)cc2CC1Cc1ccccc1 (stereo not drawn) [TCMDC-131902],-4.593%
9,COc1ccc(CN(C)Cc2cc(C(C)C)c(C)cc2O)cc1F [TCMDC-124597],-22.84%
10,COc1cccc2cc(C(=O)N[C@@H](CC(C)C)C(=O)N[C@H](C=NN(C)C(=O)OC(C)(C)C)Cc3ccccc3)oc12 [TCMDC-136133],30.7%
11,NC1=NC(CCc2ccccc2)N(c2ccc(Cl)cc2)C(N)=N1 (stereo not drawn) [TCMDC-131290],6.603%
12,CC1CCN(CC[C@H]2CCCN2S(=O)(=O)c2cccc(NC(=O)c3cc4ccccc4s3)c2)CC1 [TCMDC-141077],-68%
13,O=C(C=Cc1ccc(Cl)c(Cl)c1)NCCCCCN1CCCC(CCCNC(=O)c2ccc3c(c2)OCO3)C1 (stereo not drawn) [TCMDC-139580],81.7%
14,c1cncc(-c2cc(N3CCc4ccccc4C3)nc(-c3ccncc3)n2)c1 [TCMDC-125419],60.68%
15,Fc1ccc2nc(-c3ccc(-c4ccc(CNCc5ccccc5)cc4)cc3)[nH]c2c1 [TCMDC-132706],-8.739%
16,Cc1cc(NC2CCCC2)nc(Nc2ccccc2F)n1 [TCMDC-133463],-1.86%
17,COc1cc(-c2cc(-c3ccc(OCCN(C)C)cc3)[nH]c2-c2ccncc2)ccc1Cl [TCMDC-141251],-2.677%
18,O=C(Nc1ccncc1)Nc1ccc2c(c1)CCN(C1CCC1)CC2 [TCMDC-135949],33.65%
19,CCNc1cc(C(=O)N[C@@H](Cc2ccccc2)[C@H](O)CNC2(C)CCCCC2)cc(N2CCCCS2(=O)=O)c1 [TCMDC-134703],93.77%
20,COc1ccc(NC(=O)CCNc2cc(C)nc(NCc3ccccc3C)n2)cc1 [TCMDC-134899],34.68%
21,CCN1CCC(N(CCCCCCCCc2ccc(C(F)(F)F)cc2)C(=O)Cn2c(CCc3cccc(F)c3F)cc(=O)c3ccccc32)CC1 [TCMDC-141376],107.2%
22,Cc1cccc2[nH]c(-c3cccc(-c4ccc(NC(=O)COC(C)C)cc4)c3)nc12 [TCMDC-137038],26.32%
23,CCn1cc(CN2C(=O)C(c3ccccc3)(c3ccccc3)N=C2N)cn1 [TCMDC-136798],10.89%
24,CC[C@H]1CN2CC[C@H]1C[C@H]2[C@H](O)c1cc(N2CCCC2)nc2ccc(OC)cc12 [TCMDC-141217],-33.27%
25,CCCCCn1c(Sc2ccc(C#N)c([N+](=O)[O-])c2)nnc1-c1cccc(Cl)c1 [TCMDC-135593],-8.18%
